Screens: PubChem, several laboratories
AHR activator: activates the human aryl hydrocarbon receptor | AID 2796 | activation, % at 5 µM | hit rate 2.5% among 320,000 | AHR-responsive luciferase reporter cells, luminescence | P35869; in the data active means activation above about 47%
ADAM17 inh: ADAM17 inhibition, QFRET primary screen; P78536; recombinant ADAM17, EDANS/DABCYL FRET peptide cleavage; hit rate 0.83% among 370,000; inhibition, % at 6.95 µM;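 active means inhibition above the mean of compounds lying between control limits plus 3 SD, set per campaign, cut at about 8.5% in these data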
Target sequence (P78536 215-824 limits assumed): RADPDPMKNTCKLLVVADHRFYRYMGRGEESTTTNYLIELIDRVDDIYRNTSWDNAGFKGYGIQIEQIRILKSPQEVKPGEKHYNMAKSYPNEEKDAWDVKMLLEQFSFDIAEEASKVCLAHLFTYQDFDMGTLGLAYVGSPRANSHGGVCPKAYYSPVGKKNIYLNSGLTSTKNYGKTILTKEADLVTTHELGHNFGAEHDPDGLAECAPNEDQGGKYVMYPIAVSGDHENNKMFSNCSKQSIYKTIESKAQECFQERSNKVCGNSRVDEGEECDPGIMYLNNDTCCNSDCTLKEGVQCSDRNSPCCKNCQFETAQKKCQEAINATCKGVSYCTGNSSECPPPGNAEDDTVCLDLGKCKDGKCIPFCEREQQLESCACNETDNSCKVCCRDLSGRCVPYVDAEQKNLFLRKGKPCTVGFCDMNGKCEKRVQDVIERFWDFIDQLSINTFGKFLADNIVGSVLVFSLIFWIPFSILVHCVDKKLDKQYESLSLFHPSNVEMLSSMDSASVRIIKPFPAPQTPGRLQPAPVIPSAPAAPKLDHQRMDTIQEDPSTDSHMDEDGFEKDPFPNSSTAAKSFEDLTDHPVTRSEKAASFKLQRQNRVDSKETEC
proKLK7 act: proKLK7 (human) activation, primary screen. P49862. purified proKLK7, EDANS-DABCYL substrate fluorescence; 100% is mature enzyme control, 0% vehicle. activation, % at 7 µM. hit rate 0.9% among 370,000. AID 652039;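 active means activation above the mean of all tested compounds plus 3 SD, computed per campaign excluding outliers beyond control limits, cut at about 13% in these data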
NR3A LBD binder: modulators (binders) of human NR3A ligand-binding domain; NR3A LBD differential scanning fluorimetry, Tm shift; 0% = protein alone, 100% = glycine-bound protein; Tm shift relative to glycine control, % at 25 µM; hit rate 2.5% among 340,000;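 active means melting temperature shift of at least 10% of the positive control shift, at one fixed dose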
rCAG RNA binder: r(CAG) repeat RNA binding; inhibition, % at 3 µM; TO-PRO-1 dye displacement fluorescence; hit rate 1.3% among 370,000; AID 651821;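 active means inhibition above the plate cutoff, the mean of all test compounds on that plate plus 3 SD, cut at about 35% in these data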;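 further: higher means more dye released from RNA so lower well fluorescence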
ADAM10 inh: inhibits human ADAM10; O14672; recombinant ADAM10, EDANS/DABCYL FRET peptide cleavage, 3 h; inhibition, % at 7 µM; hit rate 0.62% among 370,000;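 active means inhibition above a per-campaign cutoff equal to the mean of compounds falling between control-based bounds plus 3 SD, cut at about 20% in these data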
ADAM10 ctr: counter-screen for ADAM17 exosite inhibitors: inhibitors of human ADAM10; AID 743256; shares compounds with ADAM17 inh; inhibition, % at 6.95 µM; hit rate 47% among 2,900; recombinant ADAM10, EDANS/DABCYL FRET peptide cleavage, 3 h;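 active means mean inhibition over the triplicate runs exceeds the activity threshold set in the earlier primary screen, cut at about 20% in these data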
ADAM17 confirm: human ADAM17 inhibition, confirmation | inhibition, % at 6.95 µM | recombinant ADAM17, EDANS/DABCYL QFRET peptide cleavage | shares compounds with ADAM17 inh | hit rate 65% among 2,900;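 active means mean inhibition across replicates above the hit cutoff set in the primary screen, cut at about 8.5% in these data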
Each line names hits and unclear results; the compound was inactive in the other large screens (follow-up assays come after a bar, where shown). Hits are enriched below; roughly 7% of the tested compounds scored in any of these assays.

COC(=O)c1ccc(CNC(=O)COC(=O)C23CC4CC(CC(C4)C2)C3)cc1	ADAM17 inh 8.7 | ADAM10 ctr inactive | ADAM17 confirm inactive
COc1ccc(OC)c(C2C(C(N)=O)=C(C)Nc3nc(-c4cccc(Cl)c4)nn32)c1 (centres undefined)	ADAM17 inh 9.3 | ADAM10 ctr inactive | ADAM17 confirm inactive
CCCCCC(=O)N1C[C@H](n2cc(COC(=O)c3ccccc3)nn2)[C@@H](O)C[C@@H]1c1ccc(C)cc1	ADAM17 inh 9.8 (no result: AHR activator, NR3A LBD binder) | ADAM10 ctr 33 | ADAM17 confirm 17
COC(=O)C1=C(C)N(C)C(=NCc2ccc(OC)cc2)NC1c1cccc(Cl)c1 (centres undefined)	none (no result: AHR activator, NR3A LBD binder)
CC(C)(C)S(=O)N1Cc2cc(C(=O)NCC(F)(F)F)nc(-c3cccc(-c4cccc(F)c4)c3)c2[C@H]1CCO (some centres undefined)	ADAM17 inh 10 (no result: AHR activator, NR3A LBD binder) | ADAM10 ctr 20 | ADAM17 confirm 11
O=C(O)C(Cc1ccccc1)N1C(=O)/C(=C/c2cccnc2)SC1=S (centres undefined)	none
Oc1ccc(C[C@H]2CNC(=S)N2CC2CCCN2C[C@H](Cc2ccc(O)cc2)N2C[C@H](Cc3ccccc3)N(CC3CCCCCC3)C2=S)cc1 (some centres undefined)	ADAM17 inh 10.0, NR3A LBD binder 19.9 (no result: AHR activator) | ADAM10 ctr 43.0 | ADAM17 confirm 23.3
CCOc1ccc(CCN2C(=S)N([C@@H](Cc3ccc(O)cc3)CN3CCCC3CN3C(=S)NC[C@@H]3Cc3ccc(O)cc3)C[C@@H]2CC(C)C)cc1 (some centres undefined)	ADAM17 inh 8.9, NR3A LBD binder 13.2 (no result: AHR activator) | ADAM10 ctr 26.1 | ADAM17 confirm 16.2
COC(=O)[C@]12C[C@H](CC(=O)NCc3ccc(C)o3)C(=O)N(Cc3ccccc3)C1=C[C@H](C(C)C)O[C@@H]2C1CC1	none (no result: AHR activator, NR3A LBD binder)
COCC(=O)N1CCCC(N(C)CCc2ccc(OC)c(OC)c2)C1 (centres undefined)	none
O=C(Nc1ccc2c(c1)OCCO2)C(c1ccnc2ccccc12)N1CCN(c2ccc(C(F)(F)F)cn2)CC1 (centres undefined)	ADAM17 inh 10.7 (no result: AHR activator, NR3A LBD binder) | ADAM10 ctr 54.0 | ADAM17 confirm 25.1
Cc1cccc2cc(CN(Cc3cccs3)Cc3nnnn3Cc3ccccc3)c(=O)[nH]c12	ADAM17 inh 11 | ADAM10 ctr inactive | ADAM17 confirm inactive
COC(=O)CC#C[C@H](C)[C@@H](NS(=O)(=O)c1ccc(C)cc1)C1CCCCC1	none (no result: AHR activator, NR3A LBD binder)
Cc1cc2nc(-c3ccc(SCc4ccc(C(=O)O)cc4)nc3)[nH]c2cc1C	none
CCCN1CCCCC(NC(=O)c2ccc(Cl)cc2Cl)C1=O (centres undefined)	none (no result: AHR activator, NR3A LBD binder)
CC(=O)O[C@@H]1C=C[C@@H](C#Cc2ccc(C(C)(C)C)cc2)O[C@@H]1COC(=O)Nc1ccccc1	ADAM17 inh 13.3 (no result: AHR activator, NR3A LBD binder) | ADAM10 ctr 29.3 | ADAM17 confirm 12.7
CCC(CC)C(=O)Nc1c2c(nn1-c1ccc(OC)cc1)CS(=O)C2 (centres undefined)	ADAM17 inh 8.7 | ADAM10 ctr inactive | ADAM17 confirm inactive
O=c1c2ccccc2ncn1C1CCCCC1	none
O=C(CCCCCN1C(=O)C2C3C=CC(C3)C2C1=O)Nc1ccc2ncccc2c1 (centres undefined)	none (no result: AHR activator, NR3A LBD binder)
Oc1ccc(C[C@H]2CNC(=S)N2CC2CCCN2C[C@H](Cc2ccc(O)cc2)N2C[C@H](Cc3ccc(O)cc3)N(CC3CCCCCC3)C2=S)cc1 (some centres undefined)	ADAM17 inh 9.2, NR3A LBD binder 27.9, ADAM10 inh 22.6 (no result: AHR activator) | ADAM10 ctr 30.6 | ADAM17 confirm 18.4
CCOc1ccc(-n2c(SCC(=O)Nc3ccc4cn[nH]c4c3)nnc2-c2ccncc2)cc1	none (no result: AHR activator, NR3A LBD binder)
O=C(Nc1cccc(Cl)c1)c1ccc(F)c(S(=O)(=O)NCc2ccc3c(c2)OCO3)c1	ADAM17 inh 8.7, NR3A LBD binder 12.8 | ADAM10 ctr 24.3 | ADAM17 confirm 12.9
O=C(O)c1ccc(-n2ncc3c2/C(=C/c2cccc([N+](=O)[O-])c2)CC3)cc1	none
CCN(CC)CC(=O)Nc1c2c(nc3ccccc13)N(C)CC2	none
COC(=O)c1cn(C(=O)c2cc(Cl)ccc2Cl)c2ccccc12	none
CCCC1CCC2(CC1)CCC2OC(=S)Nc1cccc(Cl)c1 (centres undefined)	none (no result: AHR activator, proKLK7 act, NR3A LBD binder, rCAG RNA binder)
